Measurements from ChEMBL document CHEMBL3988442, “University of Dundee, Small-Polar-MMV Screening Library” (2021).
“And” between values parts separate entries of the source, which are not always exact repeats. Identical values can stand only once. For part of these data: Measured potencies and affinities stand elsewhere.

Tests used:
Design in all cases: scale not given: direction of the effect not stated beside the values
[1] = molecular target: Protein translocase subunit SecA (Escherichia coli (strain K12)) (UniProt P10408); assay: Assay to Identify E. coli SecA ATPase Inhibitors; type: functional; conditions: 30 µM
[2] = molecular target: T1, Ubiquitin-activating enzyme e1, putative (Leishmania donovani (strain BPK282A1)) (UniProt E9BSI1); assay: Leishmania donovani Ubiquitin Activating Enzyme (LdE1); type: functional; conditions: 30 µM
T1 sequence (whole entry): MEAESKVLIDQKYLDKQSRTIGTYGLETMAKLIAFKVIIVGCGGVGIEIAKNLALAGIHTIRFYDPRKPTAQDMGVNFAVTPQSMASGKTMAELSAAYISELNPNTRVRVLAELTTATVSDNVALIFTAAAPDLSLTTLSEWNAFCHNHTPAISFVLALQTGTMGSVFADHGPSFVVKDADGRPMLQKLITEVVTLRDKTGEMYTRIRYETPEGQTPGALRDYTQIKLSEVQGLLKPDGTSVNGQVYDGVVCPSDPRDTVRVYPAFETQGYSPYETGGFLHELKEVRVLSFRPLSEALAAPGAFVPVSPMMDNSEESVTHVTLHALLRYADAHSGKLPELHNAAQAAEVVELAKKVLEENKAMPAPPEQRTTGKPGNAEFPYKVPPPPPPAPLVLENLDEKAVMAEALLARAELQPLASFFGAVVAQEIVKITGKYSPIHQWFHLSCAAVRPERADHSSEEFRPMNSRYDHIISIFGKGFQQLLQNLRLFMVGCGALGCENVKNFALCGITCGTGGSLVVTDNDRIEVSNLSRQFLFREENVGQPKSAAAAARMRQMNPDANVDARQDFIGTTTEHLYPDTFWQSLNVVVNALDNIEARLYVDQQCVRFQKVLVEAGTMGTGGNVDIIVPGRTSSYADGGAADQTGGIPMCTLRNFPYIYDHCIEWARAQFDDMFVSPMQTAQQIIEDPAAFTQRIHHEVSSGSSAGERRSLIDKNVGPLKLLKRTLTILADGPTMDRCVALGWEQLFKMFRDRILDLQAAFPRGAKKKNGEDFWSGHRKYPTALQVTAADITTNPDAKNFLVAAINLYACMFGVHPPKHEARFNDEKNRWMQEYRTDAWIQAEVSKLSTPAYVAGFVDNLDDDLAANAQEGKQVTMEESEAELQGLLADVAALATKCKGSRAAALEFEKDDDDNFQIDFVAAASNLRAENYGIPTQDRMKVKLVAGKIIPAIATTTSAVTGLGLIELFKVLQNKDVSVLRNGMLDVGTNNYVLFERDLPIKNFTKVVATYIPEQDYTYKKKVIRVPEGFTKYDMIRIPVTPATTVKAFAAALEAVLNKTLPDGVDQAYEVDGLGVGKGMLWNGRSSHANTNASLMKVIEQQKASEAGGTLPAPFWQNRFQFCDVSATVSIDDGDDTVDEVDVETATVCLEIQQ

[3] = molecular target: AMP-activated protein kinase, AMPK (Homo sapiens) (UniProt P54646+O43741+P54619+Q9UGJ0+Q9Y478+Q13131+Q9UGI9); assay: AMP-dependent Kinase enzyme assay. An in vitro enzyme assay that detects ADP turnover that is directly proportional to AMPK activity. This uses naive AMPK that is activated during the assay with MK-8722; type: functional; conditions: 30 µM
[4] = molecular target: Sialic acid-binding Ig-like lectin 9 (Homo sapiens) (UniProt Q9Y336); assay: Hs-Siglec9 ALPHAscreen SOP 20170721; conditions: 10 µM
Trypanosoma cruzi = assay: Trypanosoma cruzi phosphomannomutase and mannose-1-phosphate guanylyltransferase assay; type: functional; conditions: 10 µM
[5] = molecular target: T2, Arginase-2, mitochondrial (Homo sapiens) (UniProt P78540); assay: in vitro enzyme assay to detect the production of urea directly proportional to the activity of Arginase II; type: functional; conditions: 33.3 µM; note: in the data most compounds retested in dose-response had high values
T2 sequence (whole entry): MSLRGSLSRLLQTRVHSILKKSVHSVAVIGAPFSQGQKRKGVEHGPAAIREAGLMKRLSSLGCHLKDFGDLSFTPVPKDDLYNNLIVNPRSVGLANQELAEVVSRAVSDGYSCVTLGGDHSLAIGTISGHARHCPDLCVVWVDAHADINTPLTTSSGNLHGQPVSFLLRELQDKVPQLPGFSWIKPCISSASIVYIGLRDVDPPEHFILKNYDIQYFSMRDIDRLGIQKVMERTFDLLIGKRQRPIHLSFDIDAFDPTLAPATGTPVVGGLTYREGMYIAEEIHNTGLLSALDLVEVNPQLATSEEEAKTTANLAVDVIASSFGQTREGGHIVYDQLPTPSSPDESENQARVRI

[6] = molecular target: T3, Proteasome subunit beta (Trypanosoma cruzi) (UniProt O96673); assay: Trypanosoma cruzi proteasome chymotrypsin-like activity (TcProtChymo) assay.; note: in the data most compounds retested in dose-response had high values; type: functional; conditions: 9.37 µM
T3 sequence (whole entry): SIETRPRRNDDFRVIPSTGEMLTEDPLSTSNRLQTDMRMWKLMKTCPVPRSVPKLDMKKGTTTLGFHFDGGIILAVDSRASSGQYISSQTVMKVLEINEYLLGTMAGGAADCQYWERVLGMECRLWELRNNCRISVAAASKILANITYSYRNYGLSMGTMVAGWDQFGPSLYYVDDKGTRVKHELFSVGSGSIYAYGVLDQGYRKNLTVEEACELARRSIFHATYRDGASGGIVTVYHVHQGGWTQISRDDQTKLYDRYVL

Homo sapiens = species: Homo sapiens; assay: To identify inhibition of the IFN signalling (Jak-Stat) pathway via expression of an eGFP reporter gene under the control of an IFN-stimulated response element (ISRE) containing MxA promoter.; type: functional; conditions: 30 µM
[7] = molecular target: T4, Tyrosyl-tRNA synthetase, putative (Trypanosoma cruzi (strain CL Brener)) (UniProt Q4DSP6); assay: Trypanosoma cruzi tyrosyl tRNA synthetase (TcYRS) _High Tyrosine SOP; type: functional; conditions: 30 µM; note: in the data most compounds retested in dose-response had high values
T4 sequence (whole entry): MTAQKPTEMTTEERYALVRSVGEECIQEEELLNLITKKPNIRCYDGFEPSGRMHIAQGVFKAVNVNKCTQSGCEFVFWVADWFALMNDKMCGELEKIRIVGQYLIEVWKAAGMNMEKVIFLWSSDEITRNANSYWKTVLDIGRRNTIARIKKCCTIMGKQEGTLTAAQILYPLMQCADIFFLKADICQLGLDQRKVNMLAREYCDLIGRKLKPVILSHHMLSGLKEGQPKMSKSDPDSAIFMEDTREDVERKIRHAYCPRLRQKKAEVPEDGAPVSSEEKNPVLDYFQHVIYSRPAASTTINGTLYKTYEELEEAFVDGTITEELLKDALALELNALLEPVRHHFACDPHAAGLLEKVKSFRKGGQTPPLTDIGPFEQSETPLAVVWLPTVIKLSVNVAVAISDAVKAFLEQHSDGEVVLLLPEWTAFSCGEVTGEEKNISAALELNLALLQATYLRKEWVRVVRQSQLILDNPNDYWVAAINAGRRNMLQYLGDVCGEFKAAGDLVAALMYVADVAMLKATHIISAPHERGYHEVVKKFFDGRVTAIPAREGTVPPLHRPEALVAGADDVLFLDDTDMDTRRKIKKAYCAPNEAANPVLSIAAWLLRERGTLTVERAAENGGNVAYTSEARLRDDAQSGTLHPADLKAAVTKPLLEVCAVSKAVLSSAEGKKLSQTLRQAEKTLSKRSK

[8] = molecular target: T4, Tyrosyl-tRNA synthetase, putative (Trypanosoma cruzi (strain CL Brener)); assay: Trypanosoma cruzi tyrosyl tRNA synthetase (TcYRS) SOP; type: functional; conditions: 30 µM
[9] = molecular target: Chromo domain-containing protein 1 (Saccharomyces cerevisiae (strain ATCC 204508 / S288c) (Baker's yeast)) (UniProt P32657); assay: ScCHD-1 Enzyme Inhibition Assay; type: functional; conditions: 30 µM; note: in the data most compounds retested in dose-response had high values
N/A = assay: Trypanosoma cruzi proteasome luciferase counter-screen; type: functional; conditions: 9.37 µM

Sequence of Chromo domain-containing protein 1 (Saccharomyces cerevisiae (strain ATCC 204508 / S288c) (Baker's yeast)) (P32657 whole entry, the tested form may be a part): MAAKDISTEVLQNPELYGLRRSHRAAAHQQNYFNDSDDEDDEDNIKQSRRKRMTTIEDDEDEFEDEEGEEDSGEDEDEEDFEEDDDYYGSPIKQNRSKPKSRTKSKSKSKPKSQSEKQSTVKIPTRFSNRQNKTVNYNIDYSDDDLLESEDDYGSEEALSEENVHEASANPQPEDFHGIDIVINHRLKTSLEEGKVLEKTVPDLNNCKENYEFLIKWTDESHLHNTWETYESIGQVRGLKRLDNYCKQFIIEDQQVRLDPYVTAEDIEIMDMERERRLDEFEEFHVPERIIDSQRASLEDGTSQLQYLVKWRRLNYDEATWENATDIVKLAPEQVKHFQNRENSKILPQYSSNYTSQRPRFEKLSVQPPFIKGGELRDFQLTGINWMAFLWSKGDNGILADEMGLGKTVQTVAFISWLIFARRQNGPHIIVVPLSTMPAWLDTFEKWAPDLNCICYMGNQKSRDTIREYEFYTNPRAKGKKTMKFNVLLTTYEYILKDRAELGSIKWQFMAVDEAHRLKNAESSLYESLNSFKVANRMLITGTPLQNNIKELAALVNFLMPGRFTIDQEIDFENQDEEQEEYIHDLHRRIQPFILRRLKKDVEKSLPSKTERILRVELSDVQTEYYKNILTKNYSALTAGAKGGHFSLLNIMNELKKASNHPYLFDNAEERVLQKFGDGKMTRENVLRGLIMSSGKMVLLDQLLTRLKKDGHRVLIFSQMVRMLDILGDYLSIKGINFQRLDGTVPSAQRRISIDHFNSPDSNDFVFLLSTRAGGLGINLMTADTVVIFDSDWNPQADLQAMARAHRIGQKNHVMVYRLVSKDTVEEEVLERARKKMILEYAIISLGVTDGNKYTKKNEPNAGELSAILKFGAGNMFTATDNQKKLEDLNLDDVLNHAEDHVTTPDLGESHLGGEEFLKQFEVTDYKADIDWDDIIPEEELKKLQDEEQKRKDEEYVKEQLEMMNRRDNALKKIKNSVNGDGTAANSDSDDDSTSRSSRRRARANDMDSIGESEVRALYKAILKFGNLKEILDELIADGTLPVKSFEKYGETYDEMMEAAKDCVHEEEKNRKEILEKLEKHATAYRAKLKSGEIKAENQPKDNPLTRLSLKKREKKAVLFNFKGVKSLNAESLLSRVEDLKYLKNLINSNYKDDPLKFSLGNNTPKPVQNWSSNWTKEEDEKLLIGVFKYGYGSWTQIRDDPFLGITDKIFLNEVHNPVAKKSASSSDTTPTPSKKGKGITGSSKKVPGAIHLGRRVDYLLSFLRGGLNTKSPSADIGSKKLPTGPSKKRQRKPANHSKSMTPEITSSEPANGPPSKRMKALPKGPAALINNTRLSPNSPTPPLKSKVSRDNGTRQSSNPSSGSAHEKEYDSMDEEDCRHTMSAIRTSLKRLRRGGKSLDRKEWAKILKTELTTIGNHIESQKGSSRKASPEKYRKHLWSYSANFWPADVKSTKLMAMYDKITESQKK
Sequence of Sialic acid-binding Ig-like lectin 9 (Homo sapiens) (Q9Y336 whole entry): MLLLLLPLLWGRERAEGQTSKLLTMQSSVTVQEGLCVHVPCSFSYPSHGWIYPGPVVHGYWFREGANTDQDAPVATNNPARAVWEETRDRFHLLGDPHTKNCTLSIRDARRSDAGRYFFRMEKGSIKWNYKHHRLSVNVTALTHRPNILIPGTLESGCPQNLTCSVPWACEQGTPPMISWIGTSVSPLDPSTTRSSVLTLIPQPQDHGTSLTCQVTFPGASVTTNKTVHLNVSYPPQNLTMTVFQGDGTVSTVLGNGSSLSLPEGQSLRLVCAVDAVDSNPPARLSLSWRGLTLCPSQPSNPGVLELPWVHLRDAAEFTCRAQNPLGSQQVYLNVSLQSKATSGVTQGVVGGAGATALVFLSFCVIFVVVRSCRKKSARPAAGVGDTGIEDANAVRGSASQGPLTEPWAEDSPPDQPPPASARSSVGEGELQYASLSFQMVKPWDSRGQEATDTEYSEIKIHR
Sequence of Protein translocase subunit SecA (Escherichia coli (strain K12)) (P10408 whole entry): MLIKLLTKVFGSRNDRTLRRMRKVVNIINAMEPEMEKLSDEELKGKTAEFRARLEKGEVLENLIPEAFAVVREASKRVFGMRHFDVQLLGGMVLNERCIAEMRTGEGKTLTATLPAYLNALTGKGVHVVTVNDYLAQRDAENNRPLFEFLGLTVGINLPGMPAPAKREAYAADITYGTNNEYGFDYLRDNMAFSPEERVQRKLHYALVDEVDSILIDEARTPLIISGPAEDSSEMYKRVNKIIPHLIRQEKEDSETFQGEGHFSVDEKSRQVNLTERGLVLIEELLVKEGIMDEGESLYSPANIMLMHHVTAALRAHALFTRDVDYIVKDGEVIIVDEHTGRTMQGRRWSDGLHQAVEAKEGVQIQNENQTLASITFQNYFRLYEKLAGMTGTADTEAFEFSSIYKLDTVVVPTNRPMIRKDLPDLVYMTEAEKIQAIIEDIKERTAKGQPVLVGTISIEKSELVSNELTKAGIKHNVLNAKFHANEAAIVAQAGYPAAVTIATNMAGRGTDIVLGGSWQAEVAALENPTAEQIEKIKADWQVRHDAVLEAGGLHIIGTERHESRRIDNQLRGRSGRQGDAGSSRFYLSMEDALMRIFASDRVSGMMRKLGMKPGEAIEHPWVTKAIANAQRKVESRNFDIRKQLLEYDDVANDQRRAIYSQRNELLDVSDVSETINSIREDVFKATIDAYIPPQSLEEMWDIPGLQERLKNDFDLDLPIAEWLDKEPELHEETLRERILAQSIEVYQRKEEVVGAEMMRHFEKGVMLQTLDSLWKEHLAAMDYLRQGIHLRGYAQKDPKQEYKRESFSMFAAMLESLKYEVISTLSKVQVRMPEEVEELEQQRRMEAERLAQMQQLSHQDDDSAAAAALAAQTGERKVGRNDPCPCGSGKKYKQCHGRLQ

Compound | Percent Effect [1] | Percent Effect [2] | Percent Effect [3] | Percent Effect [4] | Percent Effect (Trypanosoma cruzi) | Percent Effect [5] | Percent Effect [6] | Percent Effect (Homo sapiens) | Percent Effect [7] | Percent Effect [8] | Percent Effect [9] | Percent Effect (N/A)
Cc1nc(CN(C)C2CCN(CC3CCCCC3)C2)no1 (centres undefined) | -3.09% | 18.9% | -8.63% | 1.46% | 4.55% | -7.95% | 8.8% | 10.1% | 5.94% | 23.2% | -8.81% | –
CCC(=O)Nc1ccc(C(C)NC(=O)COCCOC)cc1 (centres undefined) | 0.243% | 15.8% | -1.87% | -5.07% | 1.46% | -3.55% | 15.1% | 23.5% | 4.25% | 15.6% | -5.61% | –
Cc1ccc(CN2CC[C@H]3[C@@H]2CCC(=O)N3CCN2CCCC2)s1 | -1.28% | 10.7% | 8.56% | -12.2% | -8.27% | -3.03% | 10.5% | 7.46% | -3.19% | 1.28% | -2.35% | –
COc1cccc(N2CCN(C(=O)C(O)c3cccc(Cl)c3)CC2=O)c1 (centres undefined) | 0.76% | 10.8% | -5.94% | -2.7% | -3.48% | -1.91% | 11.2% | 22.3% | 4.76% | 0% | -1.09% | –
CCOc1ccc(NC(=O)CN2CCN(c3nccn3C)CC2)cc1 | 0.133% | 10.4% | 0.177% | -1.93% | 7.79% | -3.23% | 15.5% | -6.28% | 9.52% | 14.1% | -9% | –
O=C(NCc1cccnc1)C1=NN(c2ccccc2)C(=O)CN1 | -0.966% | 18.9% | 8.77% | 14.9% | 0.293% | 26.1% | 15% | -2.67% | 6.45% | 18.5% | -8.57% | –
Cc1noc([C@H]2C[C@H]3OCC[C@H]3N(Cc3ccc4c(c3)OCO4)C2)n1 | -1.12% | 13.5% | 5.01% | -6.24% | -0.88% | 6.05% | 11.4% and 30.6% and 12.5% | -2.22% | 5.41% | 17.9% | -3.92% | 7.96% and 8.15%
Cc1cccc(N2Cc3nc(=O)[nH]n3C2=O)c1 | 1.1% | 4% | 3.29% | -0.713% | -4.52% | -9.33% | 19.6% | -0.119% | 5.29% | 5.13% | -4.23% | –
NC(=O)C1CCN(Cn2nc(-c3ccccc3)oc2=O)CC1 | -1.26% | 15.6% | 6.06% | 6.43% | 1.08% | -56.5% | 20.3% | 2.82% | 4.3% | 16.1% | -5.92% | –
CCc1noc(C)c1C(=O)N(C)Cc1ncc(C)c(OC)c1C | -5.87% | 10.4% | 5.05% | -5.08% | 6.76% | 2.32% | 7.36% | 7.84% | 8.57% | 18.8% | -14.6% | –
CCc1nnc2n1CCN(CC(=O)Nc1sccc1C#N)C2 | -4.04% | 10.5% | -7.74% | -3.22% | -8.68% | 5.4% | 12.6% | -5.63% | 5.42% | 6.17% | -3.17% | –
CCS(=O)(=O)c1ccccc1N1CCC(NC(=O)NC2CCCC2)CC1 | -5.55% | 10.8% | 5.69% | 8.77% | 0.279% | -3.14% | -1.62% | 16% | 6.93% | 13.4% | -1.94% | –
CCN(CC)Cc1cn2c(n1)CN(C(=O)c1cnccn1)CC2 | -2.54% | 10.8% | 3.85% | -1.54% | -3.62% | 6.69% | 19.9% | -5.71% | 3.24% | 7.69% | 0.514% | –
Cn1ccc(C(=O)NC2CCN(c3ncccn3)CC2)cc1=O | -2.08% | 13.5% | -7.39% | 7.92% | -0.0943% | 0.401% | 9.73% | 5.6% | 1.48% | 11.1% | -9.93% | –
N#CC1(C(=O)Nc2ccc(OC(F)F)cc2)CCCC1 | -4.03% | 1.39% | 5.97% | -0.254% | 0.68% | 2.21% | 3.68% | -8.03% | 2.1% | 5.13% | -0.635% | –
Cc1nn(-c2ccccc2)nc1C(=O)N1CCCC1c1cnn(C)c1 (centres undefined) | -5.15% | 0% | -0.474% | 2.1% | -2.32% | -4.99% | 0.539% | 12.6% | 2.97% | 6.1% | 7.07% | –
CN(Cc1ccc(F)cc1)CC1(O)CCN(C(=O)c2cccn2C)C1 (centres undefined) | -6.43% | 13.3% | 2.06% | 5.19% | 3.15% | -4.43% | 0.969% | 3% | 6.38% | 8.97% | -9.32% | –
CN(C)C(=O)CNC(=O)c1ccc(Cl)cc1F | -6.12% | 21.1% | -0.479% | -6.12% | 3.99% | -65.1% | 13.7% | 15.7% | 6.38% | -28.6% | -15.3% | –
CCn1ccnc1CN1CCN(Cc2ccccn2)CC1C (centres undefined) | 1.15% | 5.41% | -1.29% | 3.52% | -3.91% | 5.42% | 9.04% | 12.7% | 8.91% | 13.4% | 14% | –
Cc1ccc(C(=O)Nc2cn[nH]c2)cc1C | 0.399% | 18.4% | 16.7% | 3.99% | 0.188% | 1.15% | 53% and 40.4% and 50.9% | 5.81% | 11.3% | 24.4% | -9.31% | 27.1% and 25%
Cn1cc(-c2cnc(N3CCOCC3)nc2)cc1C(=O)O | -3.79% | 5.41% | 2.15% | 1.49% | 5.08% | 18.3% | 100% (2×) and 98.7% | 5.61% | 5.94% | 11% | -7.1% | 97.4% and 97.5%
